Most compounds without a hit are left out; they make up all but 3.9% or so of the library.
TROY signal inh – TROY signaling inhibition | Q293 LMP1-TROYcd NF-kB luciferase reporter, 4 h | inhibition, % at 10 µM | actives 0.98% (n = 360,000) | AID 1347056;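 active = compounds whose plate-normalised and pattern-corrected inhibition of the luciferase reporter signal at the single screening dose is 50% or more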
Peg3 promoter – Peg3 promoter activity inhibition | AID 588405 | HeLa PEG-Prom luciferase reporter, luminescence, overnight | actives 1.7% (n = 360,000) | inhibition, % at 20 µM;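 active = inhibition of at least 50% at 20 µM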
KKLEB tox – reduces viability of KKLEB cystic fibrosis airway cells; KKLEB CF airway cells viability, ATPlite luminescence, overnight; active compounds read low; cells stimulated with P. aeruginosa culture filtrate; actives 0.36% (n = 360,000); activity change (cytotoxicity), % at 5 µM; AID 602141;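 active = corrected activity change at or below -50% at 5 µM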
HIF-2a block – blocks HIF-2a reporter activity; 786-0 RCC cells HIF-2a reporter, luciferase luminescence, overnight; inhibition, % at 18.8 µM; actives 0.72% (n = 360,000); AID 624352;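 active = inhibition of the luminescence signal of 40% or more relative to plate controls, in a single-dose primary screen at 18.75 µM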
CF NFkB inh – inhibitors of cystic fibrosis induced NF-kB | KKLEB NF-kB-GFP reporter, PAF-induced, GFP fluorescence overnight | inhibition, % at 5 µM | actives 0.86% (n = 360,000) | AID 588850;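 active = at least 50% inhibition at 5 µM, scaled per plate between neutral and stimulator controls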;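 also: PAF is a Pseudomonas aeruginosa culture filtrate used as stimulus; plate controls were PAF-stimulated DMSO wells for no effect and unstimulated DMSO wells for full effect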
TWEAK Fn14 block – blocks TWEAK-Fn14 interaction in a reporter cell assay. TWEAK-stimulated Fn14 reporter cells, luciferase luminescence, 8 h. inhibition, % at 10 µM. actives 2% (n = 360,000). AID 1159606; in the data active = inhibition above about 50%
* = called active by the depositor.

COc1ccc(C2N(c3cc(Cl)ccc3OC)C(=O)C3CCCN32)c(OC)c1 (centres undefined) was read as TROY signal inh -22, Peg3 promoter -2, KKLEB tox 4, HIF-2a block 5, CF NFkB inh 10 and TWEAK Fn14 block 10.
For CC(=O)c1ccc(N2CCN(C(=O)c3ccc4c(=O)n(-c5ccccc5)c(=O)[nH]c4c3)CC2)cc1 the results were TROY signal inh -14, Peg3 promoter -9, KKLEB tox 16, HIF-2a block -12, CF NFkB inh -4 and TWEAK Fn14 block 6.
O=C(NCCCC1CCCC1)C1CCC(=O)N(Cc2ccccc2F)C1 (centres undefined) was read as TROY signal inh -13, Peg3 promoter -21, KKLEB tox -7, HIF-2a block -24, CF NFkB inh 10 and TWEAK Fn14 block -9.
Screening O=C1/C(=C/c2ccc3c(c2)OCO3)SC(=S)N1CCC(=O)N(CCO)c1ccccc1 returned TROY signal inh 27, Peg3 promoter 20, KKLEB tox 9, HIF-2a block 43*, CF NFkB inh -39 and TWEAK Fn14 block 39.
For Cc1ccccc1OCCCSc1nc2ccccc2[nH]1 the results were TROY signal inh 35, Peg3 promoter -105, KKLEB tox -3, HIF-2a block -130, CF NFkB inh 30 and TWEAK Fn14 block 13.
O=C(C[C@H]1CC[C@H]2[C@@H](COC[C@@H](O)CN2C(=O)c2cnccn2)O1)NCc1ccc(Oc2ccccc2)cc1 was read as HIF-2a block 17.
For CCc1nc(Nc2ccc3c(c2)OCO3)c2oc3ccccc3c2n1 the results were TROY signal inh 31, Peg3 promoter -8, KKLEB tox -8, HIF-2a block -79, CF NFkB inh -1 and TWEAK Fn14 block 50*.
`Cc1ccc(CN2CC(N3CCN(C4CCN(C)CC4)CC3)CS2(=O)=O)cc1` (centres undefined) gave TROY signal inh 3, Peg3 promoter 4, KKLEB tox 7, HIF-2a block 0, CF NFkB inh -26 and TWEAK Fn14 block -10.
CCc1cccc(OCC(=O)Nc2ccc(C)c(S(=O)(=O)N3CCCCCC3)c2)c1 was read as TROY signal inh 39, Peg3 promoter 24, KKLEB tox -16, HIF-2a block 16, CF NFkB inh 12 and TWEAK Fn14 block 50*.
Screening Cc1nc2c(-c3ccc(F)cc3)cnn2c(N)c1-c1ccccc1 returned TROY signal inh 94*, Peg3 promoter -10, KKLEB tox -54*, HIF-2a block 25, CF NFkB inh -1 and TWEAK Fn14 block 104*.
For CN[C@H]1CC[C@@H](c2ccc(Cl)c(Cl)c2)c2ccccc21 the results were Peg3 promoter 95*, HIF-2a block -27, CF NFkB inh 8 and TWEAK Fn14 block -23.
Screening COc1cccc(C=Nc2ccc3c(c2)OCCO3)c1O returned TROY signal inh 68*, Peg3 promoter -50, KKLEB tox 0, HIF-2a block 12, CF NFkB inh 15 and TWEAK Fn14 block 80*.
For Cc1ccc(C)c(NC(=O)CSc2nnc(CNC(=O)c3cccs3)o2)c1 the results were TROY signal inh 11, Peg3 promoter 3, KKLEB tox -6, HIF-2a block 5, CF NFkB inh 7 and TWEAK Fn14 block 1.
For CN(C)c1ccc2nc3ccc(=[N+](C)C)cc-3sc2c1 the results were TROY signal inh 7, Peg3 promoter -110, KKLEB tox -5, HIF-2a block -161, CF NFkB inh 79* and TWEAK Fn14 block -4.
For CS(=O)(=O)N1CCc2cc(-c3csc(NC(=O)C(c4ccccc4)c4ccccc4)n3)ccc21 the results were TROY signal inh 3, Peg3 promoter 11, KKLEB tox 15, HIF-2a block -22, CF NFkB inh -22 and TWEAK Fn14 block 2.
For Oc1nc(Nc2cccc(Cl)c2)sc1/C=C1\C=Nc2ccccc21 the results were TROY signal inh 83*, Peg3 promoter -10, KKLEB tox -4, HIF-2a block -108, CF NFkB inh -7 and TWEAK Fn14 block 53*.
For CCOc1ccc(S(=O)(=O)NCCSCc2ccco2)cc1 the results were TROY signal inh 0, Peg3 promoter 14, KKLEB tox 1, HIF-2a block 7, CF NFkB inh -1 and TWEAK Fn14 block 11.
COc1ccc(Nc2nc3cc(-c4ccccc4C)sc3c(=O)n2C)cc1OC was read as TROY signal inh 0, Peg3 promoter -77, KKLEB tox -13, HIF-2a block -82, CF NFkB inh 10 and TWEAK Fn14 block -6.
`c1ccc(-c2ccc(-c3nc(-c4ccncc4)no3)cc2)cc1` gave TROY signal inh 30, Peg3 promoter -193, KKLEB tox 23, HIF-2a block -299, CF NFkB inh -20 and TWEAK Fn14 block 65*.
`O=C(Nc1ccccc1N1CCCC1)c1ccc([N+](=O)[O-])o1` gave TROY signal inh 11, Peg3 promoter 31, KKLEB tox -16, HIF-2a block 18, CF NFkB inh 46 and TWEAK Fn14 block 5.
For COc1ccc(NC(=O)CSc2nc3[nH]c(=O)[nH]c(=O)c3s2)cc1OC the results were TROY signal inh -9, Peg3 promoter 7, KKLEB tox 10, HIF-2a block -3, CF NFkB inh 16 and TWEAK Fn14 block -2.
For COc1ccc(N2CCc3c(C)nc4c(OC)cc(OC)cc4c32)cc1 the results were TROY signal inh -11, Peg3 promoter 74*, KKLEB tox 2, HIF-2a block 28, CF NFkB inh -154 and TWEAK Fn14 block -82.
CCC(=O)Nc1nc2ccc3sc(C)nc3c2s1 was read as TROY signal inh 49, Peg3 promoter -105, KKLEB tox -7, HIF-2a block -108, CF NFkB inh 20 and TWEAK Fn14 block 69*.
COc1cc(OC)c(OC)cc1/C=N/n1c(C)nc2ccccc2c1=O was read as TROY signal inh 13, Peg3 promoter 0, KKLEB tox 3, HIF-2a block 19, CF NFkB inh 4 and TWEAK Fn14 block 97*.
COc1ccc(C(CCNCc2ccc(N(C)C)cc2)C(C)C)cc1 (centres undefined) was read as TROY signal inh 5, Peg3 promoter 27, KKLEB tox -10, HIF-2a block 10, CF NFkB inh 2 and TWEAK Fn14 block -10.
CCN1CCN(c2ccc(NC(=O)CCc3c(C)nc4c(-c5ccccc5)c(C)nn4c3C)cc2)CC1 was read as TROY signal inh 34, Peg3 promoter 70*, KKLEB tox -27, HIF-2a block 23, CF NFkB inh -6 and TWEAK Fn14 block 11.
Screening COc1cc(/C=N/N=C(N)N)ccc1OCc1ccccc1Cl returned TROY signal inh 0, Peg3 promoter 102*, KKLEB tox -4, HIF-2a block -49, CF NFkB inh -11 and TWEAK Fn14 block 2.

Screens deposited in PubChem BioAssay by Sanford-Burnham Center for Chemical Genomics.
